Active and inactive are the calls of the source. How the source made its calls: active means hit-call score of the fitted dose curve at least 0.9, where 1 is the maximum; inactive means score below 0.9.
Experiments:
[1] = ATG_CRE_CIS: Attagene CIS-FACTORIAL HepG2 Assay for human cAMP Responsive Element (CRE) binding protein 3 (AID 2282926); details: HepG2 CRE cis-reporter, Attagene multiplexed mRNA; actives raise or lower the signal
In short: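 Endogenous CRE-binding activity in HepG2 is reported through a cis-regulated transfected reporter. Following a day of exposure, mRNA levels are determined by reverse transcription PCR and fluorescent fragment analysis; fits run in both directions versus DMSO.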

[2] = target: CCAAT/enhancer-binding protein beta (Homo sapiens) (UniProt P17676); experiment: ATG_C_EBP_CIS: Attagene CIS-FACTORIAL HepG2 Assay for human CCAAT/Enhancer Binding Protein (C/EBP) beta (AID 2282927); details: HepG2 Attagene cis-factorial transcription factor reporter; actives raise or lower the signal
CCAAT/enhancer-binding protein beta (Homo sapiens), sequence (P17676 whole entry, looked up): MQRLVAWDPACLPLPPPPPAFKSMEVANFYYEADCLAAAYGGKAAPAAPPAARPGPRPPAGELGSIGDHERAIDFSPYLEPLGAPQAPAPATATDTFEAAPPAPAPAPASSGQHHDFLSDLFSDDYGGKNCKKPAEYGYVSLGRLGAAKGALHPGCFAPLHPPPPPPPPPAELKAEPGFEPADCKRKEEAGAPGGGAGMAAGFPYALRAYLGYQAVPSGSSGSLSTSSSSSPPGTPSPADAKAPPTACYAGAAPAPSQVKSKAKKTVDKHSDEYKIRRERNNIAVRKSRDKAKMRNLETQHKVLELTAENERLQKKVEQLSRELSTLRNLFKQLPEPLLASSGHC
In short: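 HepG2 transiently transfected with multiplexed reporter units under cis-regulatory promoters reporting endogenous C/EBPb activity. After 24 h exposure, reporter mRNA assayed by RT-PCR, fluorescent labelling, HpaI digestion and capillary electrophoresis; bidirectional fitting versus DMSO.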

[3] = ATG_CMV_CIS: Attagene CIS-FACTORIAL HepG2 Assay for human CMV (Internal Marker) (AID 2282928); details: HepG2 CMV promoter reporter, transcription factor profiling; actives raise or lower the signal;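 further: endpoint acts as a background internal control marker rather than a target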
In short: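 CMV internal-marker background readout in transiently transfected HepG2 cells bearing cis-regulated reporter units. Reporter mRNA is measured 24 h after dosing by RT-PCR and capillary electrophoresis, with bidirectional fitting against DMSO.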

[4] = ATG_DR4_LXR_CIS: Attagene CIS-FACTORIAL HepG2 Assay for human Liver X Receptor (LXR), DR4 submotif (AID 2282929); details: HepG2 Attagene DR4 cis-reporter, mRNA transcription; actives raise or lower the signal
In short: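 Total RNA from 24 h-treated, MRTU-transfected HepG2 cells underwent reverse transcription, PCR, fluorescent primer extension and restriction digestion before capillary electrophoresis. Both increases and decreases in reporter signal were fitted against DMSO.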

[5] = target: Aryl hydrocarbon receptor (Homo sapiens) (UniProt P35869); experiment: ATG_Ahr_CIS: Attagene CIS-FACTORIAL HepG2 Assay for human Aryl Hydrocarbon Receptor (Ahr) (AID 2282930); details: HepG2 AhR cis-factorial reporter transcription; actives raise or lower the signal
Aryl hydrocarbon receptor (Homo sapiens), sequence (P35869 whole entry, looked up): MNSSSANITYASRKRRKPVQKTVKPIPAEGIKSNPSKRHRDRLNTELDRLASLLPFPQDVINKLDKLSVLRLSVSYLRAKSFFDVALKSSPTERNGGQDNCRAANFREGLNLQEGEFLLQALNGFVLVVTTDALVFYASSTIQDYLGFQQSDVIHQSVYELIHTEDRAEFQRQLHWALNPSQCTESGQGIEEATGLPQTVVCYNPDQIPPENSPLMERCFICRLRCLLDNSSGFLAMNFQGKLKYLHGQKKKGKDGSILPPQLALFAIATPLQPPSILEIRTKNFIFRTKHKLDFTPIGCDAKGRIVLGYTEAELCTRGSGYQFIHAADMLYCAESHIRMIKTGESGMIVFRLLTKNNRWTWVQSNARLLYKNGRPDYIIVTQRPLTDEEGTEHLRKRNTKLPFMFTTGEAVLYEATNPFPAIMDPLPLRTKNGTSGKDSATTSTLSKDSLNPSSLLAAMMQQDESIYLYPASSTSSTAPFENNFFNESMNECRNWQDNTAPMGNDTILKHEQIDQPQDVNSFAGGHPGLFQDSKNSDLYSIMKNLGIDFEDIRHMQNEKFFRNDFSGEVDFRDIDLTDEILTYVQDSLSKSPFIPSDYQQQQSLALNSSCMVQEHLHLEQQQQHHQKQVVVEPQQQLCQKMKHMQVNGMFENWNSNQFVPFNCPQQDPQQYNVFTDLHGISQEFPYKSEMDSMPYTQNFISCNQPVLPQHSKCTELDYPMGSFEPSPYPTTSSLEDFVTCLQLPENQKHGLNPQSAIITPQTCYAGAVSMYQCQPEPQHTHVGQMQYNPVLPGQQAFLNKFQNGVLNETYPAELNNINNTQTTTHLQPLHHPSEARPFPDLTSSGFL
In short: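 HepG2 cells transiently transfected with cis-element-driven multiplexed reporter units; endogenous AhR activity read as reporter mRNA 24 h after dosing, via RT-PCR, 6-FAM labelling, HpaI digestion and capillary electrophoresis. Bidirectional fit relative to DMSO.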

[6] = ATG_AP_1_CIS: Attagene CIS-FACTORIAL HepG2 Assay for human Activator Protein 1 (AP-1) (AID 2282931); details: HepG2 Attagene cis-factorial AP-1 reporter mRNA; actives raise or lower the signal
In short: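 HepG2, transient cis-reporter transfection; 24 h; readout RT-PCR/CE fluorescence; DMSO baseline, gain and loss fitted.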

[7] = ATG_AP_2_CIS: Attagene CIS-FACTORIAL HepG2 Assay for human Activator Protein 2 (AP-2) (AID 2282932); details: HepG2 AP-2 cis-reporter, Attagene transcription factor profiling; actives raise or lower the signal
In short: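 HepG2 cells transiently transfected with cis-element reporter units and exposed for 24 h. Reporter mRNA measured by RT-PCR, FAM labelling, HpaI digestion and capillary electrophoresis. Changes in either direction fitted relative to DMSO.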

[8] = ATG_BRE_CIS: Attagene CIS-FACTORIAL HepG2 Assay for human Bone Morphogenetic Protein (BMP) Response Element (BRE) (AID 2282933); details: HepG2 BMP response element reporter, Attagene transcription factor profiling; actives raise or lower the signal
In short: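 Endogenous transcription factor activity read in transiently transfected HepG2 cells after 24 h chemical exposure. Bidirectional curve fitting against DMSO; readout is reporter transcript level by RT-PCR with capillary electrophoresis of labelled products.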

[9] = target: Transcription factor E2F1 (Homo sapiens) (UniProt Q01094); experiment: ATG_E2F_CIS: Attagene CIS-FACTORIAL HepG2 Assay for human E2F Transcription Factor 1 (AID 2282935); details: HepG2 Attagene cis-reporter, E2F reporter RNA transcripts; actives raise or lower the signal
Transcription factor E2F1 (Homo sapiens), sequence (Q01094 whole entry, looked up): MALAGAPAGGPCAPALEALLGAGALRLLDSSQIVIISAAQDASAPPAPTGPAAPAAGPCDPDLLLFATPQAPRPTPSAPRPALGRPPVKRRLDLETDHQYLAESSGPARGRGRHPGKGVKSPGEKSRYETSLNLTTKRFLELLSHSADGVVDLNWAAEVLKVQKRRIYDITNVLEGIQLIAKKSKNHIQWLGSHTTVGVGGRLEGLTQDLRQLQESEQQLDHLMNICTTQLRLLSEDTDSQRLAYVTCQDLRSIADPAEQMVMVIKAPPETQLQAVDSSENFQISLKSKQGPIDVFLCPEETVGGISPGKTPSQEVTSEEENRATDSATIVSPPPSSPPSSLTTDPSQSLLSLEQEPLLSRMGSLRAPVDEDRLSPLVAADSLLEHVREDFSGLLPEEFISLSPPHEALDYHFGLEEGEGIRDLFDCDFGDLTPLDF
In short: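 Endogenous E2F1 activity read through cis-promoter reporter units transfected into HepG2. After 24 h compound treatment, reporter mRNA measured by RT-PCR, HpaI digestion and capillary electrophoresis. Bidirectional fit versus DMSO.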

[10] = ATG_E_Box_CIS: Attagene CIS-FACTORIAL HepG2 Assay for human Enhancer Box (E-box) (AID 2282936); details: HepG2 E-box cis-reporter transcription, actives raise or lower the signal
In short: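 HepG2 cells transiently transfected with multiplexed cis-element reporter units, dosed 24 h; reporter mRNA quantified by RT-PCR, 6-FAM labelling, HpaI digestion and capillary electrophoresis. E-box (USF1) signal fitted bidirectionally vs DMSO.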

[11] = ATG_M_61_CIS: Attagene CIS-FACTORIAL HepG2 Assay for M61 Transcription Factor (Internal Marker) (AID 2282937); details: HepG2 Attagene CIS-FACTORIAL M61 internal marker reporter; actives raise or lower the signal
In short: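 Transfect HepG2 with MRTUs; dose 24 h; isolate RNA; reverse-transcribe with DNase I treatment; PCR-amplify, FAM-label and cut with HpaI for 2 h at 37 C; resolve by CE. Bidirectional fitting against DMSO.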

[12] = ATG_EGR_CIS: Attagene CIS-FACTORIAL HepG2 Assay for human Early Growth Response 1 (EGR1) (AID 2282938); details: HepG2 Attagene CIS-FACTORIAL EGR reporter mRNA; actives raise or lower the signal
In short: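 After a 24 h treatment of transiently transfected HepG2 cells, total RNA was reverse-transcribed and reporter sequences PCR-amplified, labelled and run on capillary electrophoresis. Reporters sit under cis-regulatory promoters sensing endogenous factors.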

[13] = ATG_M_19_CIS: Attagene CIS-FACTORIAL HepG2 Assay for M19 Transcription Factor (Internal Marker) (AID 2282939); details: HepG2 Attagene CIS-FACTORIAL M19 internal marker reporter; actives raise or lower the signal
In short: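 Internal marker readout, fitted in both directions against DMSO, from HepG2 cells carrying transfected cis-element reporter constructs; RT-PCR and capillary electrophoresis of reporter mRNA after 24 h exposure.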

[14] = ATG_ERE_CIS: Attagene CIS-FACTORIAL HepG2 Assay for Estrogen Response Element (ERE) (AID 2282940); details: HepG2 ERE cis-reporter, Attagene RNA transcript; actives raise or lower the signal
In short: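 After 24 h compound treatment, RNA from transfected HepG2 cells was reverse-transcribed, reporter cDNA PCR-amplified, FAM-labelled, HpaI-cut and resolved by capillary electrophoresis. ERE-driven cis reporter transcripts reflect endogenous factors; gain or loss scored against DMSO.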

[15] = ATG_Ets_CIS: Attagene CIS-FACTORIAL HepG2 Assay for human Erythroblast Transformation Specific (ETS) (AID 2282941); details: HepG2 ETS cis-reporter transcription, actives raise or lower the signal
In short: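 HepG2 cells transfected with multiple cis-regulated reporter units measuring endogenous ETS-driven transcription, 24 h after dosing. Reporter mRNA quantified by RT-PCR with capillary electrophoresis; bidirectional fit relative to DMSO.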

[16] = target: Hepatocyte nuclear factor 3-beta (Homo sapiens) (UniProt Q9Y261); experiment: ATG_FoxA2_CIS: Attagene CIS-FACTORIAL HepG2 Assay for human Forkhead box A2 (FOXA2) (AID 2282942); details: HepG2 cis-reporter transcription factor activity, 24 h; actives raise or lower the signal
Hepatocyte nuclear factor 3-beta (Homo sapiens), sequence (Q9Y261 whole entry, looked up): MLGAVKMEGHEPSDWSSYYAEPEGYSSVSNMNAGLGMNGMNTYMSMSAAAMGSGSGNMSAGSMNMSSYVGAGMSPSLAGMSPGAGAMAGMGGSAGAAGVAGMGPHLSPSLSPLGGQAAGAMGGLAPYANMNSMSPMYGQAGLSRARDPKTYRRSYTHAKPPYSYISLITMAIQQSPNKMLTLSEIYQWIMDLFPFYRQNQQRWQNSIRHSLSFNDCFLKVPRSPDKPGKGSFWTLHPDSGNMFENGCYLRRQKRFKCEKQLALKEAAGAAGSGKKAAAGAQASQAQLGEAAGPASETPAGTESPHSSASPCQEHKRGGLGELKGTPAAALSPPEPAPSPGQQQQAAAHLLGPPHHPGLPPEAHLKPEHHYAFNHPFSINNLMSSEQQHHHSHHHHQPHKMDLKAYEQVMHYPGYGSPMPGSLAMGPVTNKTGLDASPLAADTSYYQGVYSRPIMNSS
In short: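 24 h dosing of HepG2 bearing cis-reporter constructs; mRNA readout by RT-PCR/CE fluorescence; bidirectional fit, DMSO baseline.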

[17] = ATG_FoxO_CIS: Attagene CIS-FACTORIAL HepG2 Assay for human Forkhead box O (FoxO) (AID 2282943); details: HepG2 Attagene cis-reporter, FoxO element, mRNA; actives raise or lower the signal
In short: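 HepG2 cells transiently transfected with cis-element-driven reporter units report endogenous FoxO activity. After 24 h chemical exposure, reporter mRNA quantified by RT-PCR, fluorescent labeling, HpaI digestion and capillary electrophoresis; bidirectional fit versus DMSO.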

[18] = ATG_GATA_CIS: Attagene CIS-FACTORIAL HepG2 Assay for human GATA Binding Protein (AID 2282944); details: HepG2 GATA cis-element reporter, Attagene multiplex mRNA; actives raise or lower the signal
In short: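 Reporter transcripts from a GATA cis-regulated unit, among multiplexed reporters in transfected HepG2 cells, were measured by RT-PCR with capillary electrophoresis after 24 h dosing. Induction or loss scored relative to DMSO.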

[19] = target: Retinoic acid receptor alpha (Homo sapiens) (UniProt P10276); experiment: ATG_DR5_RAR_CIS: Attagene CIS-FACTORIAL HepG2 Assay for human Retinoic Acid Receptor Alpha (RARE), DR5 submotif (AID 2282934); details: HepG2 Attagene cis-factorial RARE DR5 reporter, mRNA; actives raise or lower the signal
Retinoic acid receptor alpha (Homo sapiens), sequence (P10276 whole entry, looked up): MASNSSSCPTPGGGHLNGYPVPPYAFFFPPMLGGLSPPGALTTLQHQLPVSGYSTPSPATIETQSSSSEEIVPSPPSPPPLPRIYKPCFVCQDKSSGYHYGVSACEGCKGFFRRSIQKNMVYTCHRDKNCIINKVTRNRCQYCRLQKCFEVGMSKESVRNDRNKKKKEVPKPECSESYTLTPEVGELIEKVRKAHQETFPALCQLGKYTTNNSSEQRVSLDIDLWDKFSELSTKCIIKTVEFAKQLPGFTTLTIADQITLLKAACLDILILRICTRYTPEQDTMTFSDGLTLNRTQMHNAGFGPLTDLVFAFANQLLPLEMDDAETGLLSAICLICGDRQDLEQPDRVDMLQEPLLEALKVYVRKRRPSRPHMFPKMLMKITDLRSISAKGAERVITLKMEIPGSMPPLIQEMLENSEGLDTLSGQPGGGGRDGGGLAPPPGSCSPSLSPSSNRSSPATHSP
In short: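 HepG2 cells transiently transfected with multiplexed reporter units; DR5 cis-element drives reporter through endogenous transcription factors. After 24 h dosing, reporter mRNA quantified by RT-PCR, fluorescent labeling, HpaI digestion and capillary electrophoresis; bidirectional fitting versus DMSO.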

[20] = ATG_GLI_CIS: Attagene CIS-FACTORIAL HepG2 Assay for human Zinc Finger Protein GLI1 (AID 2282945); details: HepG2, Attagene cis-factorial reporter mRNA, GLI element; actives raise or lower the signal
In short: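 Transiently transfected HepG2 cells report endogenous transcription factor activity via cis-element-driven reporter units. After 24 h compound exposure, reporter mRNA was measured by RT-PCR with capillary electrophoresis; bidirectional fitting against DMSO baseline.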

Measured: AC50

O=CN1CCCCC1
not listed: [19] | [20]
inactive: all other assays above

O=C(Nc1ccccc1)c1ccccc1O
active: [2] 53.4 µM | [5] 19.1 µM | [6] 27 µM | [8] 30.7 µM | [14] 63.1 µM
not listed: [7] | [12] | [15] | [16]
inactive: all other assays above

CCN(CCC#N)c1ccc(N=Nc2c(Cl)cc([N+](=O)[O-])cc2Cl)cc1
active: [6] 27 µM
not listed: [10]
inactive: all other assays above

C=CC(=O)OCC(Br)CBr (centres undefined)
active: [2] 180 µM | [3] 100 µM | [4] 53.4 µM | [10] 72.9 µM | [12] 52.8 µM | [16] 131 µM
not listed: [7] | [15] | [20]
inactive: all other assays above

O=C1CCCN1CCO
not listed: [10] | [11] | [18]
inactive: all other assays above

CC(C)(C)C(=O)CCc1ccc(Cl)cc1
active: [14] 30.2 µM
not listed: [11] | [19] | [20]
inactive: all other assays above

O=S(=O)(O)c1ccc2cc(O)c(S(=O)(=O)O)cc2c1
active: [3] 166 µM | [4] 60.8 µM | [5] 138 µM
not listed: [10] | [11] | [19]
inactive: all other assays above

COc1ccc(NC(C)=O)cc1N
active: [5] 50.4 µM
not listed: [19] | [20]
inactive: all other assays above
